Active and inactive are the calls of the source. How the source made its calls: active means hit-call score of the fitted dose curve at least 0.9, where 1 is the maximum; inactive means score below 0.9.

Read-out in test [1]: Urokinase-type plasminogen activator receptor (uPAR), PLAUR (gene 5329)
The test is described as follows: BSK_4H_uPAR: BioMAP Diversity Plus: 4H Assay for Urokinase-type plasminogen activator receptor (uPAR) Biomarker Activity (AID 2283030). The settings on record: primary human endothelial cells (HUVEC); actives raise or lower the signal. A digest of the protocol:
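Chemicals are dosed onto human vascular endothelial primary cells (umbilical vein). After 24 h, uPAR is read by ELISA. Gain or loss of signal is fitted relative to DMSO.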

Read-out in test [2]: Vascular endothelial growth factor receptor 2 (Homo sapiens) (UniProt P35968)
The test is described as follows: BSK_4H_VEGFRII: BioMAP Diversity Plus: 4H Assay for Vascular endothelial growth factor receptor 2 (VEGFR2) Biomarker Activity (AID 2283031).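 On AC50: cell-surface VEGFR2 protein level quantified by ELISA.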 The settings on record: primary human endothelial cells (HUVEC); actives raise or lower the signal. A digest of the protocol:
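VEGFRII levels on human vascular endothelial primary cells were determined by ELISA at 24 hours post-dosing, with gain- or loss-of-signal fitted against DMSO controls.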

Read-out in test [3]: Human Leukocyte Antigen - DR isotype (HLADR), HLA-DRA (gene 3122)
The test is described as follows: BSK_BE3C_HLADR: BioMAP Diversity Plus: BE3C Assay for Human Leukocyte Antigen - DR isotype (HLADR) Biomarker Activity (AID 2283032). The settings on record: primary human bronchial epithelial cells; actives raise or lower the signal. Summed up:
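Cell-surface HLA-DR ELISA readout at 24 h after dosing in the BE3C primary human lung bronchial epithelial system; gain or loss of signal against DMSO, with parallel sulforhodamine B staining of total protein for overt cytotoxicity.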

Read-out in test [4]: Vascular cell adhesion molecule 1 (VCAM1), VCAM1 (gene 7412)
The test is described as follows: BSK_4H_VCAM1: BioMAP Diversity Plus: 4H Assay for Vascular cell adhesion molecule 1 (VCAM1) Biomarker Activity (AID 2283033).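 On outcome: cell-surface VCAM-1 protein measured by ELISA.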 The settings on record: primary human endothelial cells (HUVEC); actives raise or lower the signal. A digest of the protocol:
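VCAM-1 ELISA read 24 h after chemical dosing of HUVEC in the BioMAP 4H system, with gain or loss of signal fitted relative to DMSO. Parallel SRB staining (560 nm) checked overt cytotoxicity.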

Read-out in test [5]: Interferon-gamma inducible Protein 10 (IP10), CXCL10 (gene 3627)
The test is described as follows: BSK_BE3C_IP10: BioMAP Diversity Plus: BE3C Assay for Interferon-gamma inducible Protein 10 (IP10) Biomarker Activity (AID 2283034). The note with it: primary human bronchial epithelial cells; actives raise or lower the signal. Summed up:
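IP-10 quantified by ELISA in human primary bronchial epithelial cell cultures at 24 hours post-dosing. Gain or loss of signal fitted relative to DMSO; parallel SRB staining assessed overt cytotoxicity.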

Read-out in test [6]: Monokine induced gamma interferon (MIG), CXCL9 (gene 4283)
The test is described as follows: BSK_BE3C_MIG: BioMAP Diversity Plus: BE3C Assay for Monokine induced gamma interferon (MIG) Biomarker Activity (AID 2283035).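 On outcome: MIG protein measured by ELISA in BE3C cultures after 24 h of dosing.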 The settings on record: primary human bronchial epithelial cells; actives raise or lower the signal. A digest of the protocol:
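Dose cells (human primary bronchial epithelial), incubate 24 h, quantify MIG by ELISA, then fit concentration–response in both directions relative to DMSO control.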

Read-out in test [7]: Transforming growth factor beta 1 (TGFb1), TGFB1 (gene 7040)
The test is described as follows: BSK_BE3C_TGFb1: BioMAP Diversity Plus: BE3C Assay for Transforming growth factor beta 1 (TGFb1) Biomarker Activity (AID 2283036;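 on outcome: TGF-b1 protein level measured by ELISA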). The settings on record: primary human bronchial epithelial cells; actives raise or lower the signal. Summed up:
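ELISA readout of TGF-b1 from human lung bronchial epithelial primary cells, taken 24 h post-treatment. Gain or loss of signal fitted relative to DMSO baseline, with parallel SRB staining for overt cytotoxicity.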

Read-out in test [8]: Plasminogen activator inhibitor-1 (PAI1), SERPINE1 (gene 5054)
The test is described as follows: BSK_BE3C_PAI1: BioMAP Diversity Plus: BE3C Assay for Plasminogen activator inhibitor-1 (PAI1) Biomarker Activity (AID 2283037). The note with it: primary human bronchial epithelial cells; actives raise or lower the signal. A digest of the protocol:
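PAI-1 was measured by ELISA in human primary bronchial epithelial cultures 24 h after chemical dosing, with cytotoxicity checked by SRB total-protein staining in parallel cultures. Activity was fitted in both directions relative to DMSO.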

Read-out in test [9]: urokinase plasminogen activator (uPA), PLAU (gene 5328)
The test is described as follows: BSK_BE3C_uPA: BioMAP Diversity Plus: BE3C Assay for urokinase plasminogen activator (uPA) Biomarker Activity (AID 2283038).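 On outcome: uPA protein level quantified by ELISA in cell cultures; uPA read one day after compound addition.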 The note with it: primary human bronchial epithelial cells; actives raise or lower the signal. A digest of the protocol:
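Measured by ELISA: uPA from human primary bronchial epithelial cells 24 h after chemical treatment. Values derive from bidirectional curve fitting with DMSO serving as negative control. Total protein by SRB staining in parallel wells flagged overt cytotoxicity.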

Read-out in test [10]: Urokinase-type plasminogen activator receptor (uPAR), PLAUR (gene 5329)
The test is described as follows: BSK_BE3C_uPAR: BioMAP Diversity Plus: BE3C Assay for Urokinase-type plasminogen activator receptor (uPAR) Biomarker Activity (AID 2283039).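 On outcome: cells exposed to compound for one day before measurement.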 The note with it: primary human bronchial epithelial cells; actives raise or lower the signal. A digest of the protocol:
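uPAR levels were measured by ELISA after 24 h compound treatment of primary human bronchial epithelial cells, fitted in both directions relative to DMSO. Parallel SRB staining served as the cytotoxicity read-out.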

Take `Cc1c([N+](=O)[O-])cc2c(c1[N+](=O)[O-])C(C)(C)CC2(C)C`: the result in test [1], in test [2], in test [4], in test [6] and in test [9] was inactive. In addition, the AC50 – broadly, the concentration at which the activity in the assay is half-maximal – in [3] is 8.05 µM (active); in [5], 20 µM (active); in test [7], 13.5 µM (active); in test [8] it was 5 µM (active); in test [10], 16.1 µM (active).

As for `ClC(Cl)c1ccccc1`, the outcome in [1], in test [2], in test [3], in test [4], in test [5] and in test [6] was inactive. Besides, the outcome in test [7], in test [8], in test [9] and in [10] was inactive.

As to `O=[N+]([O-])c1ccc(Cl)c(Cl)c1`, the result in [1], in [2], in test [3], in [4], in test [5] and in [6] was inactive. The result in test [7], in test [8] and in test [9] was inactive.

Regarding `COCCOCCO`, the result in [1], in test [2], in test [3], in test [4], in [5] and in test [6] was inactive. Also, the result in test [7], in test [8], in test [9] and in test [10] was inactive.

As for `CCCN(CCC)c1c([N+](=O)[O-])cc(C(C)C)cc1[N+](=O)[O-]`, the outcome in test [1], in test [5], in test [6], in test [7], in [8] and in test [9] was inactive. In addition, in [10], the outcome was inactive. In addition, the AC50 was 20 µM (active) in test [2], 5.79 µM (active) in test [3] and 23.2 µM (active) in test [4].

On to `CCNc1nc(Cl)nc(NC(C)(C)C)n1`, for which the result in test [1], in test [2], in test [3], in [4], in test [5] and in test [6] was inactive. For the same compound, the result in [7], in test [8], in [9] and in test [10] was inactive.

On to `CC(C)(C)c1ccccc1OP(=O)(Oc1ccccc1)Oc1ccccc1`, for which the concentration at half-maximal activity (AC50) in [1] was 34.4 µM (active); in test [3], 2.85 µM (active); in [4] it was 20 µM (active). Moreover, the result in [2], in [5], in test [6], in [7], in [8] and in test [9] was inactive. Besides, the result in test [10] was inactive.

With `O=C(O)C1C(C(=O)O)C2(Cl)C(Cl)=C(Cl)C1(Cl)C2(Cl)Cl` (centres undefined), the result in [1], in test [2], in [3], in test [4], in test [5] and in [6] was inactive. In addition, the outcome in test [7], in test [8], in test [9] and in test [10] was inactive.

For `O=c1ssc(Cl)c1Cl`, the AC50 was 7.3 µM (active) in test [1]; 8.51 µM (active) in test [3]; 3.91 µM (active) in test [4]; 3.38 µM (active) in [5]; 12.6 µM (active) in test [6]; 14.8 µM (active) in test [7]. Besides, the AC50 is 11.7 µM (active) in test [8], 9.31 µM (active) in test [9] and 12.2 µM (active) in test [10]. Moreover, in test [2], the result was inactive.

Consider `CCOc1ccc(C(C)(C)COCc2cccc(Oc3ccccc3)c2)cc1`, for which the outcome in test [1], in test [2], in [3], in test [4], in test [5] and in test [6] was inactive. Moreover, the result in [7], in test [8], in [9] and in [10] was inactive.

With `Cc1ccc(N)cc1N`, the result in test [1], in test [2], in test [3], in test [4], in test [5] and in test [6] was inactive. Also, the outcome in [7], in [8], in test [9] and in test [10] was inactive.

For `CC(Cc1ccc(OCC(=O)O)cc1)NCC(O)c1csc(C(F)(F)F)n1` (centres undefined), the result in test [1], in test [2], in [3], in test [4], in [5] and in [6] was inactive. Moreover, the result in test [7], in test [8], in test [9] and in test [10] was inactive.

As to `CCOS(=O)(=O)OCC`, the outcome in [1], in [2], in test [3], in test [4], in test [5] and in [6] was inactive. The outcome in test [7], in test [8], in test [9] and in [10] was inactive.

With `O=P1(N(CCCl)CCCl)NCCCO1` (centres undefined), the result in test [1], in test [2], in test [3], in [4], in test [5] and in test [6] was inactive. Further, the outcome in test [7], in [8], in test [9] and in [10] was inactive.

Consider `Cc1ccc2c(c1N)C(=O)c1ccccc1C2=O`, for which the outcome in test [1], in [2], in test [4], in [5], in test [6] and in test [7] was inactive. Further, the result in test [8], in test [9] and in test [10] was inactive. The AC50 in test [3] was 5.4 µM (active).

As for `CCOP(=S)(NC(C)C)Oc1ccccc1C(=O)OC(C)C` (centres undefined), the result in test [1], in test [2], in [3], in test [4], in [5] and in test [6] was inactive. In addition, the result in [7], in [8], in test [9] and in [10] was inactive.

Consider `CC(C)(C)c1ccc(O)cc1`, for which the outcome in [1], in test [2], in test [3], in test [4], in [5] and in test [6] was inactive. In addition, the outcome in [7], in test [8], in test [9] and in test [10] was inactive.

Regarding `CCOP(=S)(OCC)SCS(=O)(=O)CC`, the result in test [1], in [2], in test [3], in test [4], in test [5] and in [6] was inactive. The outcome in test [7], in test [8], in test [9] and in test [10] was inactive.

In the case of `CCOP(=S)(Oc1ccc([N+](=O)[O-])cc1)c1ccccc1` (centres undefined), the outcome in [1], in test [2], in test [3], in [5], in test [6] and in [7] was inactive. Besides, the result in test [8], in test [9] and in [10] was inactive. For the same compound, the AC50 in test [4] is 8.86 µM (active).

As to `c1ccc2c(c1)Nc1ccccc1S2`, the result in test [1], in [2], in test [3], in [4], in [5] and in test [6] was inactive. Further, the result in test [7], in test [8], in test [9] and in test [10] was inactive.
